# Reference: PubChem BioAssay (NCATS)
# Results filed as inconclusive are left out. Values without a mark were called inactive. The source made the active and inactive calls. Calls come from the whole dose curve; as a rule, active = well fitted curve in the direction sought with a large enough effect; inconclusive = small, poorly fitted or top-dose-only effect, or another doubt; inactive = no such curve, though single readings can be large; an effect the other way counts as inactive or inconclusive.
# System: not listed separately
# Assay: HepG2 cells viability qHTS for Zika virus inhibitors (AID 1347168); note: % is set by controls: 0 for no effect and ±100 for the full control effect
# Details: Zika counter-screen; series mostly up to 45.9 µM; activity change, negative = cytotoxicity: at the top concentration
# Procedure, shortened: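 Counter-screen for cytotoxicity of hits from NS2B-NS3 protease qHTS. Overnight-attached cells (2.5 x 10^5 cells/mL, DMEM/4% FBS) were dosed in titration, incubated 24 to 48 hours, then assayed by CellTiter Glo.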
row,Compound,"activity change, negative = cytotoxicity"
1,O=S(=O)(O)c1ccc2cc(N=Nc3cc(S(=O)(=O)O)c4cccnc4c3O)ccc2c1,-8.86%
2,O=C(Nc1ccccc1)Nc1ccc(-c2ccc(C(=O)[C@H]3CCC[C@H]3C(=O)O)cc2)cc1,5.45%
3,C[C@H]1COC2=C1C(=O)C(=O)c1c2ccc2c1CCCC2(C)C,-0.3%
4,N#CC(c1ccc(Cl)cc1)c1c(Cl)cc(-n2ncc(=O)[nH]c2=O)cc1Cl (stereo unspecified),-17.8%
5,O=C(O)Cc1cccc(OCCCN(Cc2cccc(C(F)(F)F)c2Cl)CC(c2ccccc2)c2ccccc2)c1,2.3%

# System: not listed separately
# Assay: qHTS to identify inhibitors of the type 1 interferon - major histocompatibility complex class I in skeletal muscle: primary screen against the NCATS Mechanism Interrogation Plate v5.0 (MIPE) Libary (AID 1347411); note: nearly all actives have a fitted effect of over 65% in size; note: potency is the fitted concentration of half-maximal effect;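 for activity change, negative = inhibition: plate controls were vehicle for no effect and reference inhibitor for full effect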
# Details: iHSKM cells + IFN-b, HiBiT-tagged MHC-I luminescence, 24 h; series mostly up to 45.8 µM; activity change, negative = inhibition: at the top concentration
# Procedure, shortened: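 Luminescence from HiBiT-tagged endogenous HLA-B*08:01 served as the MHC class I read-out. CRISPR-engineered C25cl48 human myoblasts received 4.0 ng/ml IFN-beta plus compound for 24 hrs, with an 11-point, 1:3 series topping at 46 uM final.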
Compound,"activity change, negative = inhibition",Potency
CCN(CCO)CCCOc1ccc2c(Nc3cc(CC(=O)Nc4cccc(F)c4)[nH]n3)ncnc2c1,-5.24%,
O=S(=O)(O)c1ccc2cc(N=Nc3cc(S(=O)(=O)O)c4cccnc4c3O)ccc2c1,-54.4%,
COc1ccc(-c2nc3ccc(C4=NNC(=O)CC4C)cc3[nH]2)cc1 (stereo unspecified),-15.5%,
CC1=C(C(=O)Nc2cc3cn[nH]c3cc2F)C(c2ccc(C(F)(F)F)cc2)CC(=O)N1 (stereo unspecified),-20.8%,
CNc1nc(Nc2ccc(C(=O)N3CCOCC3)cc2OC)ncc1Cl,-8.06%,
O=C(CC12CC3CC(CC(C3)C1)C2)Nc1cccc2nc(NCCNCCO)ccc12,-10.4%,
Cc1ccc2c(c1)C(=O)[C@]1(O)CCN(c3ccccc3)C1=N2,-10.9%,
Cc1cc(-c2ncc(CC(=O)Nc3ccc(-c4cnccn4)cn3)cc2C)ccn1,-18.6%,
NS(=O)(=O)c1cc(Cl)c(Cl)c(S(N)(=O)=O)c1,2.26%,
c1ccc(CNc2nc(N3CCOc4ccccc43)nc3c2CCCC3)cc1,-7.86%,
COc1ccc(Cn2ccc3ccc(C(=O)NO)cc32)cc1,-1.33%,
N#CC(c1ccc(Cl)cc1)c1c(Cl)cc(-n2ncc(=O)[nH]c2=O)cc1Cl (stereo unspecified),7.95%,
CN1CCN(c2cccc(Nc3nc4c(-c5ccc(S(C)(=O)=O)cc5)cccn4n3)c2)CC1,,5.23 µM (active)
NC(=O)c1noc([C@H](CCCC2CCCCC2)CC(=O)NO)n1,-20.9%,
O=C(c1ccc(C(=O)N2CCC(N3CCCC3)CC2)c(Nc2ccccc2)c1)N1CCC(N2CCCC2)CC1,7.64%,
O=C(O)Cc1cccc(OCCCN(Cc2cccc(C(F)(F)F)c2Cl)CC(c2ccccc2)c2ccccc2)c1,-22.2%,
C[C@H](c1ccc(F)cc1CCCC(=O)O)N(c1cc(F)ccc1F)S(=O)(=O)c1ccc(Cl)cc1,12.4%,

# Biological target: Protein phosphatase 1D (Homo sapiens) (UniProt O15297)
# Sequence (O15297 whole entry, looked up): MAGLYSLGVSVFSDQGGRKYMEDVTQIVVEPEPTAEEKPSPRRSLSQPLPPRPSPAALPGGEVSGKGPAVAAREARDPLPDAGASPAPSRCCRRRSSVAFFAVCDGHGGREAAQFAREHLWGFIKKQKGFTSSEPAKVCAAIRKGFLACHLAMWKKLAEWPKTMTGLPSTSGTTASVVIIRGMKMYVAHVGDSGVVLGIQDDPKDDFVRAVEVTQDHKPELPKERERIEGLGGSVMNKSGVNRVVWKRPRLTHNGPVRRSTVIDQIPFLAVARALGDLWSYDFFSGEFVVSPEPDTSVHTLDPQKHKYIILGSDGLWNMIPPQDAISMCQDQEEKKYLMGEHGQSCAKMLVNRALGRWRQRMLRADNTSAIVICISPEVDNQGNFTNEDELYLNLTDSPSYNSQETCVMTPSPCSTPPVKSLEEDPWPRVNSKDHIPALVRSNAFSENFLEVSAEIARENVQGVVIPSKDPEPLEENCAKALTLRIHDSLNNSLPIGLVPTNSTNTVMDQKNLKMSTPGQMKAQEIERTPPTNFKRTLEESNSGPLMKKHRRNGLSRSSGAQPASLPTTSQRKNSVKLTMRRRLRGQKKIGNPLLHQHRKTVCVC
# Assay: RapidFire Mass Spectrometry qHTS Assay for Modulators of WT P53-Induced Phosphatase 1 (WIP1) (AID 1347424);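 note: amount of dephosphorylated VEPPL-S-QETFS peptide product formed by WIP1; plate controls were DMSO wells for no effect and GSK830371 inhibitor control at 10 µM for full effect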
# Details: WIP1 dephosphorylation of phosphopeptide, RapidFire MS; series mostly up to 63 µM; activity change, negative = inhibition: at the top concentration
# Procedure, shortened: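 WIP1 (10 nM final) was preincubated 1 h at room temperature with compounds in Tris-HCl pH 7.5, 30 mM MgCl2, TCEP, EGTA, BSA; 2 uM VEPPL-pS-QETFS phosphopeptide was added for 5 min, quenched with formic acid, and dephosphorylated product quantified by RapidFire MS.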
row,Compound,"activity change, negative = inhibition"
1,CCCCC[C@H](O)C=C[C@H]1[C@H](O)CC(=O)[C@H]1CC=CCCCC(=O)O,-2.87%
2,COc1ccc(-c2nc3ccc(C4=NNC(=O)CC4C)cc3[nH]2)cc1 (stereo unspecified),-5.3%
3,O[C@@H](COc1cccc2ncccc12)CN1CCN(C2c3ccccc3[C@@H]3[C@H](c4ccccc42)C3(F)F)CC1 (stereo partly specified),7.69%

# Biological target: Protein phosphatase 1D (Homo sapiens) (UniProt O15297)
# Assay: Rhodamine-PBP qHTS Assay for Modulators of WT P53-Induced Phosphatase 1 (WIP1) (AID 1347425); note: % of control where 0% means no effect
# Details: recombinant WIP1, Rhodamine-PBP phosphate fluorescence, real-time; series mostly up to 57.5 µM; activity change, negative = inhibition: at the top concentration
# Procedure, shortened: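 WIP1 (5 nM final) was preincubated with compound for 1 hour at room temperature. It then dephosphorylated 10 uM VEPPL-pS-QETFS peptide in Tris-HCl pH 7.5 with 30 mM MgCl2. Released Pi was detected by 10 uM Rh-PBP fluorescence (ex 525/em 598 nm) read at 1-min intervals for 11 min, as delta f1 - f0.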
row,Compound,"activity change, negative = inhibition"
1,CCCCC[C@H](O)C=C[C@H]1[C@H](O)CC(=O)[C@H]1CC=CCCCC(=O)O,-4.33%
2,COc1ccc(-c2nc3ccc(C4=NNC(=O)CC4C)cc3[nH]2)cc1 (stereo unspecified),169%
3,O[C@@H](COc1cccc2ncccc12)CN1CCN(C2c3ccccc3[C@@H]3[C@H](c4ccccc42)C3(F)F)CC1 (stereo partly specified),-5.28%

# System: not listed separately
# Assay: Primary qHTS for inhibitors of La Crosse Virus (LACV) - induced cell death in SH-SY5Y cells (AID 1508616);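 note: top concentration of the series differs between compounds; 0% = infected DMSO wells and 100% = uninfected DMSO wells; higher means more rescue of cells from virus-induced death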
# Details: SH-SY5Y LACV cytopathicity rescue, ATP luminescence, 6 d; series mostly up to 4.29 µM; activity change: at the top concentration
# Procedure, shortened: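 Protection against LACV-induced cell death is scored in SH-SY5Y cells exposed to compounds and virus (0.01 MOI) for 6 days. Data normalized to virus-infected DMSO wells and virus-free DMSO wells.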
row,Compound,activity change
1,CCCCC[C@H](O)C=C[C@H]1[C@H](O)CC(=O)[C@H]1CC=CCCCC(=O)O,37.9%
2,COc1ccc(-c2nc3ccc(C4=NNC(=O)CC4C)cc3[nH]2)cc1 (stereo unspecified),44.1%
3,O[C@@H](COc1cccc2ncccc12)CN1CCN(C2c3ccccc3[C@@H]3[C@H](c4ccccc42)C3(F)F)CC1 (stereo partly specified),41.8%
